Reference: ChEMBL document CHEMBL3988442, “University of Dundee, Small-Polar-MMV Screening Library” (2021)
Out of some 69,000 compounds screened, about 1,000 (1.4%) showed an effect of 50% or more. The entries come from a sample that favours strong results as a whole.

Test system: Leishmania donovani
Experiment: Leishmania intramacrophage assay
Format: functional, organism-based
Parameters: scale not given: in the data most compounds retested in dose-response had high values

Compound: O=C1Nc2ccccc2CC12CCCN2Cc1ccc(F)cc1 (configuration not stated)
- Percent Effect (30.3 µM, […]): -31.7%

Compound: O=C1Nc2ccccc2CN(C/C=C/c2ccccc2)C12CCNC2 (configuration not stated)
- Percent Effect (30.3 µM, […]): 95.58%

Compound: O=C1Nc2ccccc2CN(CC2CC2)C12CCNC2 (configuration not stated)
- Percent Effect (30.3 µM, […]): 19.67%

Compound: CC(C)NC(=O)Nc1ccc(-c2nc(C(C)C)no2)cc1
- Percent Effect (30.3 µM, […]): -3.03%

Compound: Cc1cc2[nH]cc(C(=O)N3CCCCC3c3ccc(F)cc3)c(=O)n2n1 (configuration not stated)
- Percent Effect (30.3 µM, […]): 54.57%

Compound: Cc1cc(=O)c(C(=O)N2CCCCC2c2ccc(F)cc2)c[nH]1 (configuration not stated)
- Percent Effect (30.3 µM, […]): 7.21%

Compound: Cc1nc2[nH]cc(C(=O)N3CCCCC3c3ccc(F)cc3)c(=O)n2n1 (configuration not stated)
- Percent Effect (30.3 µM, […]): -11.65%

Compound: COc1c(CNCCNC(=O)c2ccco2)c(C)nn1C
- Percent Effect (30 µM, 30.03 µM): 1.036%

Compound: CCn1nc(C)c2ccn(CC(=O)NCCCOC)c(=O)c21
- Percent Effect (30.3 µM, […]): 6.815%

Compound: Cc1cc(C(=O)N2CCCC(c3nccn3Cc3cscn3)C2)on1 (configuration not stated)
- Percent Effect (30.3 µM, […]): 7.716%

Compound: COc1ccccc1OC1CN(C(=O)Cc2c(C)nc3ccccn23)C1
- Percent Effect (30.3 µM, […]): 42.17%

Compound: Cc1nc(CN2C[C@@H](CN3CCOCC3)[C@@H](CO)C2)c2ccccn12
- Percent Effect (30.3 µM, […]): -8.953%

Compound: Cc1ccccc1OC1CN(Cc2c(C)nc3ccccn23)C1
- Percent Effect (30.3 µM, […]): 56.4%

Compound: Cc1nc2ccccn2c1CN1C[C@@H](CN2CCOCC2)[C@@H](CO)C1
- Percent Effect (30.3 µM, […]): 60.75%

Compound: Cc1nc2ccccn2c1CN1C[C@@H](CN(C)CCO)[C@@H](CO)C1
- Percent Effect (30.3 µM, […]): 17.46%

Compound: Cc1nc2ccccn2c1CN1C[C@@H](CN(C)C)[C@@H](CO)C1
- Percent Effect (30.3 µM, […]): 28.56%

Compound: CC(C)CCc1nc(CNCC2CN(C)CCO2)cs1 (configuration not stated)
- Percent Effect (30 µM): 42.41%

Compound: CCN1C(=O)C2(CCOCC2)c2cc(NC(=O)c3cc(C)n[nH]3)ccc21
- Percent Effect (30.3 µM, […]): 7.521%

Compound: Cc1nonc1CC(=O)N1CCC2(CCCN(C3CCOCC3)C2=O)C1 (configuration not stated)
- Percent Effect (30.3 µM, […]): 40.04%

Compound: O=C(c1c[nH]nn1)N1CCCC1C1CCCCC1 (configuration not stated)
- Percent Effect (30.3 µM, […]): 34.69%

Compound: Cc1cc(C)n(C2CCN(S(=O)(=O)N3CCOCC3)CC2)n1
- Percent Effect (30.3 µM, […]): -18.5%

Compound: O=C(NCC(O)c1ccccc1Cl)c1cccc(-n2cnnn2)c1 (configuration not stated)
- Percent Effect (30 µM, 30.03 µM): 18.08%

Compound: CN(C)C(CNC(=O)c1cccc(-n2cnnn2)c1)c1ccccc1Cl (configuration not stated)
- Percent Effect (30 µM, 30.03 µM): -12.85%

Compound: CN(C)C(CNC(=O)c1ccc(-n2cnnn2)cc1)c1ccccc1Cl (configuration not stated)
- Percent Effect (30.3 µM, […]): 52.55%

Compound: Cc1ncc(CNC(C)(C)CO)c2cc(C(=O)c3ccc(Br)cc3)oc12
- Percent Effect (30.3 µM, […]): 44.76%

Compound: Cc1ncc(CNCC(C)O)c2cc(C(=O)c3ccc(Br)cc3)oc12.Cl (configuration not stated)
- Percent Effect (30.3 µM, […]): 46.85%

Compound: Cc1ncc(CNCCO)c2cc(C(=O)c3ccc(Br)cc3)oc12.Cl
- Percent Effect (30.3 µM, […]): 52.55%

Compound: CCn1nc(C)c2ncnc(NCCn3cccn3)c21
- Percent Effect (30.3 µM, […]): -8.829%

Compound: N#Cc1ccc(N2CCC3(CC2)COCCN3Cc2cccnc2)cc1.O=C(O)C(F)(F)F
- Percent Effect (30.3 µM, […]): -0.3912%

Compound: CNc1ncc2c(n1)CN(C1CC(C)(C)NC(C)(C)C1)C2=O
- Percent Effect (30.3 µM, […]): 57.04%

Compound: CC1(C)CC(N2Cc3nc(N)ncc3C2=O)CC(C)(C)N1
- Percent Effect (30 µM, 30.03 µM): 0.1811%

Compound: CNc1ncc2c(n1)CN(C1CCCC1)C2=O
- Percent Effect (30.3 µM, […]): -21.11%

Compound: CCc1nsc(NC2CC(=O)N(C3CC3)C2)n1 (configuration not stated)
- Percent Effect (30.3 µM, […]): 25.34%

Compound: Cc1ccc(-c2[nH]c3ccccc3c2C(=O)O)c(C)c1
- Percent Effect (30.3 µM, […]): 12.49%

Compound: COCCN1CCC(CNC(=O)Nc2ccc(SC(F)(F)F)cc2)C1 (configuration not stated)
- Percent Effect (30.3 µM, […]): 43.78%

Compound: COCCN1CCC(CNC(=O)Nc2ccc(F)c(Cl)c2)C1 (configuration not stated)
- Percent Effect (30.3 µM, […]): 9.001%

Compound: COCCN1CCC(CNC(=O)Nc2ccc(-c3ccccc3)cc2)C1 (configuration not stated)
- Percent Effect (30.3 µM, […]): 93.25%

Compound: Cc1cccc(CN2CCC3(CC(C(=O)NCC(C)C)=NO3)C2)c1 (configuration not stated)
- Percent Effect (30.3 µM, […]): 14.53%

Compound: CN(Cc1ccccc1)c1ccc(C(F)(F)F)cn1
- Percent Effect (30.3 µM, […]): 14.63%

Compound: CN(Cc1ccc([S+](C)[O-])cc1)c1ccc(Br)cn1 (configuration not stated)
- Percent Effect (30.3 µM, […]): 20.24%

Compound: CN(Cc1ccc([S+](C)[O-])cc1)c1ccc(C(F)(F)F)cn1 (configuration not stated)
- Percent Effect (30.3 µM, […]): 54.49%

Compound: Cn1ccnc1CN1CCCN(C(=O)CC(C2CC2)C2CC2)CC1
- Percent Effect (30 µM): 10.73%

Compound: Cc1ncc(CNC(=O)c2nn(C)c3c2CS(=O)(=O)CC3)s1
- Percent Effect (30 µM, 30.03 µM): 17.47%

Compound: Cn1nc(C(=O)NCc2ccccn2)c2c1CCS(=O)(=O)C2
- Percent Effect (30 µM, 30.03 µM): -1.622%

Compound: Cn1nc(C(=O)NCc2cccs2)c2c1CCS(=O)(=O)C2
- Percent Effect (30.3 µM, […]): 62.35%

Compound: CN1C(=O)CCCC12CCCN(Cc1cccs1)C2.O=C(O)C(F)(F)F (configuration not stated)
- Percent Effect (30.3 µM, […]): 13.27%

Compound: OC(COCc1ccccc1F)CN1CCC(Cn2cccn2)CC1 (configuration not stated)
- Percent Effect (30.3 µM, […]): 8.392%

Compound: Cc1ccc(CN2C[C@@H]3CN(C(=O)c4cccn4C)C[C@@H]3C2)cc1.O=C(O)C(F)(F)F
- Percent Effect (30.3 µM, […]): -2.2%

Compound: COc1ccccc1N1CCC(NCc2c(C)noc2C)C1 (configuration not stated)
- Percent Effect (30.3 µM, […]): 7.918%

Compound: Cc1noc(CNc2c(N3CCCC3)cccc2N2CCCC2)n1
- Percent Effect (30.3 µM, […]): 45.54%

Compound: Cc1noc(C)c1CNc1c(N2CCCC2)cccc1N1CCCC1
- Percent Effect (30.3 µM, […]): 97.2%

Compound: Cc1cc(CN2CCC(N(C)Cc3noc(C4CC4)n3)C2)on1 (configuration not stated)
- Percent Effect (30 µM): 11.66%
